SMN2 splice up: qHTS Assay for Enhancers of SMN2 Splice Variant Expression; AID 1458, 2008; Potency, µM (doses to about 46.1 µM), actives largely listed as activators; HEK293 SMN2-luciferase splicing reporter, luminescence, 30-36 h; 210,000 tested, 2.8% active; further: nearly all actives have a fitted effect of over 55% in size
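HEK293 cells carry an SMN2 […]–luciferase reporter in which exon 7 inclusion puts luciferase in frame. Cells were plated 10-12 h before compound addition, then incubated 30-36 h at 37C. ONE-Glo luminescence was read; sodium butyrate at 4.5 mM final served as control.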
FLuc modulator: qHTS profiling assay for firefly luciferase inhibitor/activator using purifed enzyme and Km concentrations of substrates (counterscreen for miR-21 project); Luciferin 4-monooxygenase (Photinus pyralis), P08659; purified FLuc, Km substrates, luminescence inhibition; Potency, µM (doses to about 57.5 µM), hits mostly inhibitors; 360,000 tested, 6.9% active; AID 588342, 2011; further: nearly all actives have a fitted effect of over 55% in size
Target sequence (P08659 whole entry, looked up): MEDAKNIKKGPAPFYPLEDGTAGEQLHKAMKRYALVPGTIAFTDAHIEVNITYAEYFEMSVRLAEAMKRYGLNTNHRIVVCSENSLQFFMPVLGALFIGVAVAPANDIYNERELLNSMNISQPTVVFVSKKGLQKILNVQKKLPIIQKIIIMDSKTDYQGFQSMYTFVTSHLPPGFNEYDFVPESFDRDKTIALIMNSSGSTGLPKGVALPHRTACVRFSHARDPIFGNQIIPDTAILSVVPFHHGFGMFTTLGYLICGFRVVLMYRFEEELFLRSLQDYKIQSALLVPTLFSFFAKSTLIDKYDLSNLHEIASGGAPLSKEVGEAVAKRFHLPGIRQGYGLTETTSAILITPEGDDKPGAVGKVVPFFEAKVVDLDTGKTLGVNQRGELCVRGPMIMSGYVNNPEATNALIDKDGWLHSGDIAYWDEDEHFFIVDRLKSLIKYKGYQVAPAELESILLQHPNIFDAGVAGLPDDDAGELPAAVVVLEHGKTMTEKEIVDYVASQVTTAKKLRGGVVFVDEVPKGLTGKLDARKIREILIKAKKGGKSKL
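Purified P. pyralis luciferase, 10 nM final, with Km-level 10 uM D-luciferin and 10 uM ATP in 50 mM Tris acetate pH 7.5, 10 mM Mg acetate, 0.01% Tween-20, 0.05% BSA; 6-point qHTS titration about 60 µM downward; luminescence read.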
ELG1 genotox: qHTS screen for small molecules that induce genotoxicity in human embryonic kidney (HEK293T) cells expressing luciferase-tagged ELG1; HEK293T ELG1-luciferase reporter, luminescence, 16 h; 330,000 tested, 1.3% active; Potency, µM (highest dose often 46 µM), usual class: activators; further: nearly all actives have a fitted effect of over 60% in size
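After overnight (16 hr) compound treatment at 37 °C, ELG1-luciferase HEK293T cells were lysed with ONE-Glo; luminescence quantified 30 min later at room temperature.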
NPC1 promoter act: qHTS Assay for NPC1 Promoter Activators | Huh7 NPC1 promoter luciferase reporter, 24 h | Potency, µM (titrated, usually from 9.22 µM), actives largely listed as activators | 320,000 tested, 2.4% active | AID 485313, 2010; further: nearly all actives have a fitted effect of over 60% in size
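Readout is luciferase luminescence, reflecting NPC1 promoter activation in stably transfected Huh7 cells after 24 h compound exposure at 37 °C in reduced-serum medium with 10% FBS.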
Rab9 promoter act: qHTS Assay for Rab9 Promoter Activators | Huh7 Rab9 promoter-luciferase reporter, luminescence, 24 h | 320,000 tested, 2.8% active | AID 485297, 2010 | Potency, µM (doses to about 9.22 µM), hits mostly activators; further: nearly all actives have a fitted effect of over 60% in size
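Measured in stably transfected Huh7 cells bearing a Rab9 promoter–luciferase construct: 24 h compound treatment at 37 °C, followed by luminescence detection.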
A number is an active result; 0 = inactive; ? = inconclusive; - = no result given; [ ] = dose if it differs, or a comment. Shown are actives, neighbours in structure and some others; about 7.4% of the full set was active somewhere. The call rests on the fitted dose curve; in most records, active means well fitted curve in the direction sought with a large enough effect; inconclusive means small, poorly fitted or top-dose-only effect, or another doubt; inactive means no such curve, though single readings can be large; an effect the other way counts as inactive or inconclusive.

SMILES	SMN2 splice up	FLuc modulator	ELG1 genotox	NPC1 promoter act	Rab9 promoter act
CCN(CC)c1ccc(/C=N/n2c(=S)[nH]nc(C)c2=O)cc1	-	15µM	0	0	0
O=c1cc(-c2ccc(O)cc2)oc2c(O)c(O)c(O)c(O)c12	-	0	0	0	0
CCCC(=O)NC(=S)Nc1cccc(NC(=O)c2ccc(Cl)cc2Cl)c1	-	13µM	0	0	0
C/C(=N\NC(=O)c1ccn(C)n1)c1ccc(NC(=O)c2cccc(F)c2)cc1	-	0	0	?	?
O=C(/C=C\Nc1cccc(F)c1)c1ccc2c(c1)OCO2	-	0.12µM	0.15µM	0.32µM	?
Cc1cc(C(=O)COC(=O)C2=COCCO2)c(C)n1-c1ccccc1	-	-	0.26µM	-	-
CC(=O)Nc1ccccc1C(=O)C(=O)Nc1ccc(C)c(C)c1	17.8µM	?	?	2µM	0.891µM
Cc1ccccc1Nc1nc(N)nc(CSc2ccc(F)cc2)n1	-	11µM	8.2µM	2.5µM	3.2µM
COc1ccc2nc(NCc3ccccc3)[nH]c2c1	13µM	15µM	?	0	?
O=C(Nc1c(Cl)cccc1Cl)c1cc(-c2ccco2)on1	-	?	0	0	0
OCC#CCSc1nnc(-c2ccc(Br)cc2)o1	0	?	21µM	0	0
CCC(=O)Nc1ccc2c(c1)ncn2-c1ccc(OC)cc1	13µM	27µM	18µM	0	0
Cc1ccccc1/C=N/Nc1ccc(Cl)nn1	0	0	0	0	0
O=C(COC(=O)c1ccco1)Nc1ccc(Br)cc1	0	9.53µM	0	0	0
CC(C)CNC(=S)N1CCN(c2nc(-c3ccc(Cl)cc3)cs2)CC1	-	0	0	0	0
CSCCC(NC(=O)OC(C)(C)C)C(=O)Oc1ccc2c(=O)c(-c3ccc4c(c3)OCCO4)coc2c1 (centres undefined)	17.8µM	10.7µM	?	1.41µM	0.794µM
Cc1ccc(-n2[nH]c(C)c(C=Nc3ccc4[nH]c(=O)[nH]c4c3)c2=O)cc1	0	?	0	0	0
CCOc1ccc(C(=O)NCC(=O)OCC(=O)Nc2ccc(C)c(S(=O)(=O)N(C)C)c2)cc1	0	4.8µM	0	0	0
CC(C)COc1ccc(C(=O)N2C(=O)c3ccc(N)cc3C2=O)cc1	-	0	0	0	0
CCc1ccc(NC(=O)c2[nH]c(C)c(C(C)=O)c2C)cc1	-	12µM	?	1.6µM	1.6µM
CC(C)OC(=O)c1c(NC(=O)c2cccs2)sc2c1CCCC2	0	0	0	0	0
CC(C)NC(=S)NC(=O)c1ccc(Cl)cc1Cl	0[1.84 µM]	0	0	0	0
CCCOc1ccc(Oc2nc(NCC(C)C)nc(N3CCOCC3)n2)nn1	0	0	-	-	-
Cc1ccccc1Cn1c(CN2CCC(C(=O)NCc3cccnc3)CC2)cc2ccccc21	-	0	-	-	-
Cc1ccc(-c2nc3ccccc3s2)cc1NC(=S)NC(=O)c1cccc2ccccc12	?	10.7µM	?	0	0
SMILES	SMN2 splice up	FLuc modulator	ELG1 genotox	NPC1 promoter act	Rab9 promoter act
COC(=O)Cc1cc(=O)[nH]c(Nc2nc3ccccc3o2)n1	0	16.9µM	0	0	0
O=C(Cn1c(=O)n(Cc2ccc3c(c2)OCO3)c(=O)c2ccccc21)Nc1cccc(Cl)c1	0	0	-	-	-
Cc1cc(F)ccc1NC(=O)CCc1c(C)nn(-c2ccc(N3CCCCC3)nn2)c1C	-	?	0	0	0
COc1ccc(CC(=O)O/N=C(\N)c2ccc(C)cc2)cc1	-	16.9µM	0	?	?
Cc1ccc(S(=O)(=O)N2CCOC23CCN(C(=O)C(=O)NCCC(C)C)CC3)cc1	-	0	0	0	0
CN(Cc1ccccn1)C(=O)c1ccc2nc(Cc3cccc(Cl)c3)oc2c1	-	0	0	0	0
C=CCOc1ccc(CNc2nccs2)cc1OCC	0	0	0	0	0
O=C(O)CCCc1nc2ccccc2s1	?	?	0	0	0
Cc1ccc(S(=O)(=O)N2CCC(C(=O)NCCC3=CCCCC3)CC2)c(C)c1	-	0	0	0	0
O=C(OCC(=O)c1ccc[nH]1)C1=COCCO1	-	0	0	0	0
O=C(Nc1ccc2nc(-c3ccccc3)oc2c1)c1ccco1	?	21.3µM	?	?	3.16µM
Cc1nc2ccccc2n1Cc1ccccc1	-	0	0	0	0
COc1ccccc1NC(=O)CSc1nnc(CNC(=O)c2ccco2)n1C	-	0	0	0	0
COc1ccc(-n2nc3cc(C)c(NC(=S)NC(=O)c4ccccc4C)cc3n2)cc1	0	2.4µM	?	0	0
Cc1ccc2c(c1)c1nnc(SCC(=O)N3CCCc4ccccc43)nc1n2CC(=O)O	-	6.7µM	?	3.5µM	3.5µM
CN(C)/C=C1/N=C(c2ccccc2)OC1=O	0	0	0	0	0
CC1CCN(CCCn2c(=S)[nH]c3c(sc4ccccc43)c2=O)CC1	0	15µM	0	0	0
COc1ccc(/C=C(/C#N)C(=O)NC2CCCCC2)cc1Br	0	0	0	0	0
CCCn1cc(S(=O)(=O)c2ccccc2)c(=O)c2cc(F)c(N3CCN(C)CC3)cc21	-	0	0	0	0
COc1ccccc1-n1c(C)cc(/C=C2/C(=N)N3C(=NC2=O)SN=C3S(C)(=O)=O)c1C	0	0.67µM	?	?	?
O=C(COC(=O)C(Cc1c[nH]c2ccccc12)NC(=O)c1ccc(Br)cc1)c1ccc(Cl)cc1 (centres undefined)	-	0	-	-	-
COc1ccc(C(=O)Nc2ccc(CN3CCS(=O)(=O)CC3)cc2)cc1	-	?	0	0	0
COc1cc(C(C)=O)ccc1OCc1cc(C(=O)N2CCSCC2)no1	-	0	0	0	0
CC(CNC(=O)CN1C(=O)COc2ccc(S(=O)(=O)N3CCCCC3)cc21)c1ccccc1 (centres undefined)	-	0	0	0	0
COc1cccc2c1OCC(C(=O)Nc1nccs1)=C2	-	5.4µM	?	2.2µM	2µM
SMILES	SMN2 splice up	FLuc modulator	ELG1 genotox	NPC1 promoter act	Rab9 promoter act
Cc1ccc(-c2ccc(SCC(=O)N3CCc4ccccc43)nn2)cc1	0	?	0	0	0
Cc1cc(-c2nc(-c3ccncc3)no2)ccc1[N+](=O)[O-]	-	4.78µM	?	2.24µM	3.98µM
CC(C)CCNC(=S)Nc1ccc(Br)cc1	0	21.3µM	0	0	0
Cc1ccc2nc(-c3ccc(NC(=O)Cc4ccccc4)cc3)sc2c1	?	11µM	-	-	-
COc1cc2ccccc2cc1C(=O)Nc1nccs1	-	8.5µM	0	3.2µM	?
COc1ccc2c(c1)OC/C(=C/c1ccc(OC)c(OC)c1)C2=O	0	-	-	-	-
O=C1C(Nc2ccccc2)=C(N2CCCCC2)C(=O)c2ccccc21	0	0	0	0	0
